From the supplement of paper PMC8866396 come the findings set out here.

Each structure is given as a SMILES string. ± gives the standard deviation of the averaged measurements.

The subject of one assay is IL-6-GFP PC-9GR. Description: cell viability (CCK-8 OD) relative to DMSO control (fraction of control); higher = more viable cells. As to conditions: compound concentration: 10 uM; treatment time: 48 h. Put shortly: (§1)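 Each well's viability is its CCK-8 optical density divided by that of the vehicle control well. The cells, PC-9 and PC-9GR lung cancer lines overexpressing IL-6-GFP from a lentiviral construct, were seeded at 3000 cells/well in 96-well plates and exposed for 48 h to each compound of a purchased 510-compound library at a final 10 μM, in two independent replicates.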

The test system of a further assay is IL-6-GFP PC-9. The description is as above. Particulars: compound concentration: 10 uM; treatment time: 48 h. Put shortly:
as §1

`CCC1(O)C(=O)OCc2c1cc1n(c2=O)Cc2cc3ccccc3nc2-1` (centres undefined) [Camptothecin]: the values for the cell viability with IL-6-GFP PC-9GR and with IL-6-GFP PC-9 were 0.807 ± 0.36 and 0.364 ± 0.036, respectively.

In the case of `Cl.Cn1c(CCCC(=O)O)nc2cc(N(CCCl)CCCl)ccc21` [Bendamustine HCl], the cell viability amounted to 1.26 ± 0.066 in the assay with IL-6-GFP PC-9GR and 1.2 ± 0.11 with IL-6-GFP PC-9.

`O=C(O)CCCc1ccc(N(CCCl)CCCl)cc1` [Chloroambucil]: the values for the cell viability in the assay with IL-6-GFP PC-9GR and in the assay with IL-6-GFP PC-9 were 0.937 ± 0.15 and 0.97 ± 0.18, respectively.

Regarding `CC1CC(=O)CC2CCC3C4CCC(O)C4(C)CCC3C12C` (centres undefined) [Mesterolone], the cell viability with IL-6-GFP PC-9GR was 1.26 ± 0.32; with IL-6-GFP PC-9, 1.21 ± 0.12.

For `CC(C)(C)NCC(O)c1ccccc1Cl.Cl` (centres undefined) [Tulobuterol hydrochloride], the values for the cell viability in the assay with IL-6-GFP PC-9GR and in the assay on IL-6-GFP PC-9 were 1.07 ± 0.17 and 1.08 ± 0.15, respectively.

Turning to `Cn1c(CCCC(=O)O)nc2cc(N(CCCl)CCCl)ccc21` [Bendamustine], the cell viability in the assay with IL-6-GFP PC-9GR was 1.02 ± 0.09; in the assay on IL-6-GFP PC-9, 1.02 ± 0.18.

Consider `CCC1=CC2CN3CCc4c([nH]c5ccccc45)C(C(=O)OC)(C2)C13` (centres undefined) [Catharanthine], for which the cell viability in the assay with IL-6-GFP PC-9GR came out at 1.02 ± 0.093; with IL-6-GFP PC-9, 1.1 ± 0.1.

As to `COc1cc2c(cc1O)CC1c3c(cc(O)c(OC)c3-2)CCN1C` (centres undefined) [Boldine], the results for the cell viability with IL-6-GFP PC-9GR and in the assay with IL-6-GFP PC-9 were 0.922 ± 0.2 and 1.05 ± 0.11, respectively.

As for `Cc1cccc(C(C)c2c[nH]cn2)c1C.Cl` (centres undefined) [Medetomidine HCl], the cell viability with IL-6-GFP PC-9GR is 1.25 ± 0.37; with IL-6-GFP PC-9, 1.09 ± 0.011.

Consider `CCC1(O)C(=O)OCc2c1cc1n(c2=O)Cc2c-1nc1ccccc1c2CCNC(C)C.Cl` (centres undefined) [Belotecan (CKD-602) hydrochloride], for which the cell viability in the assay on IL-6-GFP PC-9GR amounted to 0.322 ± 0.15; with IL-6-GFP PC-9, 0.349 ± 0.055.

Turning to `O=P1(NCCCl)OCCCN1CCCl` (centres undefined) [Ifosfamide], the cell viability with IL-6-GFP PC-9GR is 1.15 ± 0.092; with IL-6-GFP PC-9 it was 0.8 ± 0.02.

In the case of `COC1=CC2C3Cc4ccc(OC)c(O)c4C2(CCN3C)CC1=O` (centres undefined) [Sinomenine], the cell viability in the assay with IL-6-GFP PC-9GR is 1.31 ± 0.18; in the assay with IL-6-GFP PC-9 it was 1.19 ± 0.097.

`COc1cc2c(c(OC)c1OC)-c1ccc(OC)c(=O)cc1C(NC(C)=O)CC2` (centres undefined) [Colchicine]: the cell viability in the assay on IL-6-GFP PC-9GR worked out at 0.584 ± 0.1; in the assay with IL-6-GFP PC-9, 0.686 ± 0.078.

With `CN(C)NC(=O)CCC(=O)O` [Daminozide], the figures for the cell viability in the assay on IL-6-GFP PC-9GR and in the assay with IL-6-GFP PC-9 were 1.09 ± 0.18 and 1.28 ± 0.05, respectively.

With `COC1=CC2C3Cc4ccc(OC)c(O)c4C2(CCN3C)CC1=O.Cl` (centres undefined) [Sinomenine hydrochloride], the cell viability in the assay on IL-6-GFP PC-9GR came out at 1.33 ± 0.43; with IL-6-GFP PC-9 it was 1.28 ± 0.086.

As for `CC(C)[N+](C)(CCC(C(N)=O)(c1ccccc1)c1ccccc1)C(C)C.[I-]` [Isopropamide Iodide], the cell viability worked out at 0.876 ± 0.069 with IL-6-GFP PC-9GR and 0.841 ± 0.16 in the assay with IL-6-GFP PC-9.

As to `c1ccc2c(c1)Sc1ccccc1N2CC1CN2CCC1CC2` (centres undefined) [Mequitazine], the cell viability stood at 0.705 ± 0.19 with IL-6-GFP PC-9GR and 1.01 ± 0.021 in the assay with IL-6-GFP PC-9.

In the case of `O=C(O)C1C2CCC(O2)C1C(=O)[O][Na]` (centres undefined) [Sodium Demethylcantharidate], the cell viability came out at 1.12 ± 0.29 with IL-6-GFP PC-9GR and 1.31 ± 0.083 with IL-6-GFP PC-9.

With `Cn1cc(C2=C(c3cn(C4CCN(Cc5ccccn5)CC4)c4ccccc34)C(=O)NC2=O)c2ccccc21`, the cell viability with IL-6-GFP PC-9GR was 1.09 ± 0.062; in the assay with IL-6-GFP PC-9, 1.09 ± 0.16.

With `O=C(O)c1nn(Cc2ccc(Cl)cc2Cl)c2ccccc12` [Lonidamine], the cell viability stood at 1.29 ± 0.1 in the assay on IL-6-GFP PC-9GR and 1.19 ± 0.13 in the assay on IL-6-GFP PC-9.

In the case of `O.O=P1(N(CCCl)CCCl)NCCCO1` (centres undefined) [Cyclophosphamide Monohydrate], the cell viability with IL-6-GFP PC-9GR turned out to be 1.16 ± 0.065; in the assay with IL-6-GFP PC-9, 1.2 ± 0.029.

On to `CC12CCC3C(CCC4=C(O)C(=O)CCC43C)C1CCC2=O` (centres undefined) [Formestane], for which the cell viability came out at 1.4 ± 0.13 with IL-6-GFP PC-9GR and 0.466 ± 0.055 in the assay on IL-6-GFP PC-9.

For the compound `CC(C)C12OC1C1OC13C1(C)CCC4=C(COC4=O)C1CC1OC13C2=O` (centres undefined) [Triptonide], the cell viability with IL-6-GFP PC-9GR was 0.403 ± 0.18; with IL-6-GFP PC-9, 0.467 ± 0.063.

Take `CC(C)C12OC1C1OC13C1(C)CCC4=C(COC4=O)C1CC1OC13C2O` (centres undefined) [Triptolide (PG490)]: the cell viability in the assay on IL-6-GFP PC-9GR was found to be 0.466 ± 0.21; in the assay with IL-6-GFP PC-9, 0.447 ± 0.12.

In the case of `CC12CCC3c4ccc(OC(=O)N(CCCl)CCCl)cc4CCC3C1CCC2OP(=O)([O-])[O-].[Na+].[Na+]` (centres undefined) [Estramustine phosphate sodium], the cell viability with IL-6-GFP PC-9GR came to 0.645 ± 0.29; in the assay with IL-6-GFP PC-9, 1.01 ± 0.25.

`O=c1c2ccccc2[se]n1-c1ccccc1` [Ebselen]: the cell viability came out at 0.788 ± 0.063 in the assay on IL-6-GFP PC-9GR and 1.36 ± 0.22 with IL-6-GFP PC-9.

With `COc1cc(C2c3cc4c(cc3C(O)C3COC(=O)C23)OCO4)cc(OC)c1OC` (centres undefined) [Picropodophyllin (PPP)], the cell viability is 0.668 ± 0.27 in the assay with IL-6-GFP PC-9GR and 0.603 ± 0.07 in the assay on IL-6-GFP PC-9.

`COC(=O)CC(O)(CCC(C)(C)O)C(=O)OC1C(OC)=CC23CCCN2CCc2cc4c(cc2C13)OCO4` (centres undefined) [Harringtonine]: the cell viability in the assay on IL-6-GFP PC-9GR stood at 0.245 ± 0.14; with IL-6-GFP PC-9, 0.323 ± 0.058.

Consider `CC1CCC2N(C1)CC1C3CC4C(CC(O)C5CC(O)CCC54C)C3CCC1C2(C)O` (centres undefined) [Peimine], for which the figures for the cell viability with IL-6-GFP PC-9GR and with IL-6-GFP PC-9 were 1.12 ± 0.26 and 1.211 ± 0.0049, respectively.

Turning to `NC(Cc1ccc(N(CCCl)CCCl)cc1)C(=O)O` (centres undefined) [Melphalan], the cell viability with IL-6-GFP PC-9GR came to 0.78 ± 0.037; with IL-6-GFP PC-9 it was 0.891 ± 0.076.

On to `C=CCN1CC(C(=O)N(CCCN(C)C)C(=O)NCC)CC2c3cccc4[nH]cc(c34)CC21` (centres undefined) [Cabergoline], for which the cell viability turned out to be 0.968 ± 0.23 in the assay with IL-6-GFP PC-9GR and 1.05 ± 0.21 in the assay with IL-6-GFP PC-9.

`Cc1c(N)nc(C(CC(N)=O)NCC(N)C(N)=O)nc1C(=O)NC(C(=O)NC(C)C(O)C(C)C(=O)NC(C(=O)NCCc1nc(-c2nc(C(=O)NCCC[S+](C)C)cs2)cs1)C(C)O)C(OC1OC(CO)C(O)C(O)C1OC1OC(CO)C(O)C(OC(N)=O)C1O)c1c[nH]cn1.O=S(=O)([O-])O` (centres undefined) [Bleomycin sulfate]: the cell viability came to 0.653 ± 0.13 in the assay with IL-6-GFP PC-9GR and 0.473 ± 0.051 in the assay on IL-6-GFP PC-9.
